Data published in PubChem BioAssay AID1347156 (National Center for Advancing Translational Sciences (NCATS), 2019).
Records with an inconclusive call do not appear. Calls of active or inactive are those of the source. Calls come from the whole dose curve; as a rule, active = well fitted cell-killing curve with a large enough effect; inconclusive = small, poorly fitted or top-dose-only effect; inactive = flat fitted curve, though single readings scatter.

experiment: DAPI mCherry counterscreen qHTS for Zika virus inhibitors; conditions: Vero cells, DAPI nuclear count cytotoxicity, imaging 48-72 h, infected with Zika reporter virus, MOI 1; series mostly up to 32.6 µM; activity change, negative = cell loss: at the top concentration; note: nearly all actives have a fitted effect of over 55% in size
Source text: Assay Submitters (PI): Avindra Nath, Ph.D., National Institute of Neurological Disorders and Stroke (NINDS), Bethesda, MD Radhakrishnan Padmanabhan, Ph.D., Georgetown University (GU), Washington D.C. Zika Virus causes congenital defects, including microcephaly and is associated with Guillain-Barre syndrome, eningoencephalitis and myelitis in infected adult. […] Using a target-based approach, we hope to establish a screening paradigm to uncover novel, cell-active NS2B-NS3 protease (Zika Virus) specific inhibitors from NCATS' collection of small molecules using qHTS. […] Four assay panel was created to identify potential Zika Virus inhibitors. Namely, (1) GU unlinked NS2B-NS3 AMC tagged protease qHTS, (2) GU unlinked NS2B-NS3 Rhodamine tagged protease qHTS, (3) NINDS linked NS2B-NS3 AMC tagged protease qHTS, (4) NINDS linked NS2B-NS3 Rhodamine tagged protease qHTS. Active compounds were re-acquired and re-screened to confirm inhibition. Inhibitors were further screened against various confirmatory and counterscreens in dose response format. […] A DAPI (mCherry counterscreen) which determine Vero cell cytotoxicity was used to exclude false positive compounds. […] Early Translation Branch (ETB) National Center for Advancing Translational Sciences (NCATS), Rockville, MD National Institute of Health (NIH), Bethesda, Maryland
384 well ZIKV-mCherry & mCherry DAPI counterscreen: We have developed a new orthogonal imaging assay in 384-well plate format, which uses recombinant virus ZIKV-mCherry in Vero cells. Briefly, 30 microL of Vero cells derived from a green monkey cell line, were dispensed by Multidrop Dispenser into a clear solid bottom black 384 well plate (ultracarrier, Perkin Elmer LifeSciences) at a concentration of 5,000 cells per well. The plate was incubated overnight in a CO2 incubator at 37 degrees C. Compounds were delivered as a 126 nL DMSO solution by Kalypsys pintool transfer. Following compound transfer, 10 microL of ZIKV-mCherry was added at an MOI of 1 and incubated in a CO2 incubator for 48-72 hrs at 37 degrees C. After sufficient incubation of infected cells in test plates, 8 microL of 32% PFA was dispensed into assay plates to fix cells and incubated for 20 min at room temperature. Plates were washed 3 times with PBS using BioTek EL406 microplate washer/dispenser. After washing, 30 microL of PBS with 0.01% TX-100 containing Hoechst dye was dispensed into the each well of the plates for nuclear staining. 384-well plates were imaged on an automated, widefield high content imager (INCell 2200, GE Healthcare) using a 10x/0.45 NA lens and standard DAPI (nuclear stain) and mCherry (cy5) excitation and emission filters. The TIFFs were quantitated using the canned Multi Target Analysis protocol (GE Investigator Workstation software v3.7.2). Briefly, nuclei from the DAPI channel were identified using top hat segmentation and a sensitivity setting of 96 and minimum size area of 35 microm2. A recombinant Zika viral infection was monitored in the Cy5 channel (cells) using a 2 microm collar dilation from the nuclear bitmap. mCherry objects with an average nuclear RFU intensity above 450 (3 stdev above mean negative control wells) were considered "mcherry positive" and data was analyzed by percent infection rate.
% is set by controls: 0 for no effect and ±100 for the full control effect; potency is the fitted concentration of half-maximal effect.

Row | Structure (SMILES) | Potency | activity change, negative = cell loss
1 | CN(Cc1ccc(C(=O)O)cc1)c1ccc(OCc2c(-c3c(Cl)cccc3Cl)noc2C2CC2)nc1C(F)(F)F | 15.8 µM (active) | 
2 | O=C(O)C1(Cc2cccc(Nc3nccs3)n2)CCC(Oc2cccc(Cl)c2F)CC1 (stereo not given) | 17.8 µM (active) | 
3 | C[C@@H](NC(=O)c1ccc(Cl)cc1)c1c(-c2ccc(F)cc2)noc1C(=O)O |  | 1.41% [at 49.1 µM] (inactive)
4 | N#CC(c1ccc(Cl)cc1)c1c(Cl)cc(-n2ncc(=O)[nH]c2=O)cc1Cl (stereo not given) | 25.1 µM (active) | 
5 | CC(C)(Sc1ccc(CCN(CCCCC2CCCCC2)C(=O)NC2CCCCC2)cc1)C(=O)O | 14.1 µM (active) | 
6 | CCCCCc1ccc(/C=C/C(=O)Nc2cc(Cl)ccc2C(=O)O)cc1 | 35.5 µM (active) | 
7 | O=S(=O)(O)c1cc(O)c2c(N=Nc3ccc(Nc4ccccc4)c4c(S(=O)(=O)O)cccc34)cc(S(=O)(=O)O)cc2c1 |  | -9.05% (inactive)
8 | O=C1c2c(O)ccc([N+](=O)[O-])c2C(=O)c2c([N+](=O)[O-])ccc(O)c21 | 39.8 µM (active) | 
9 | NC(=O)c1ccc2nc(-c3ccc(Oc4ccc(Cl)cc4)cc3)[nH]c2c1 | 31.6 µM (active) | 
10 | O=C(O)Cc1cccc(OCCCN(Cc2cccc(C(F)(F)F)c2Cl)CC(c2ccccc2)c2ccccc2)c1 | 15.8 µM (active) | 
11 | COc1cc(Nc2nc3ccccc3nc2NS(=O)(=O)c2cccc(NC(=O)c3ccc(C)c(OC)c3)c2)cc(OC)c1 | 4.47 µM (active) | 
12 | Cc1ccc(C(=O)Nc2ccc(S(=O)(=O)O)c3cc(S(=O)(=O)O)cc(S(=O)(=O)O)c23)cc1NC(=O)c1cccc(NC(=O)Nc2cccc(C(=O)Nc3cc(C(=O)Nc4ccc(S(=O)(=O)O)c5cc(S(=O)(=O)O)cc(S(=O)(=O)O)c45)ccc3C)c2)c1 |  | -11.1% (inactive)
13 | Cc1cc(-c2ccc(N=Nc3ccc4c(S(=O)(=O)O)cc(S(=O)(=O)O)c(N)c4c3O)c(C)c2)ccc1N=Nc1ccc2c(S(=O)(=O)O)cc(S(=O)(=O)O)c(N)c2c1O |  | -8.92% (inactive)
14 | Cc1oc2c(cc(NS(=O)(=O)c3ccc(Br)cc3)c3ccccc32)c1C(=O)OCc1ccccc1 |  | -18.7% (inactive)
15 | CC(C)c1cc(C(C)C)c(CC(=O)NS(=O)(=O)Oc2c(C(C)C)cccc2C(C)C)c(C(C)C)c1 | 10 µM (active) | 
16 | O=C(O)c1ccc(CCCc2ccc(OCCc3ccc(F)cc3)cc2)o1 | 31.6 µM (active) | 
17 | CN(CC(=O)N(Cc1ccc(C2CCCCC2)cc1)c1ccc(C(=O)O)cc1)S(=O)(=O)c1c(F)c(F)c(F)c(F)c1F | 5.62 µM (active) | 
18 | O=C(O)c1cc(-c2ccc(C(F)(F)F)cc2)nc2n[nH]c(-c3ccccc3)c12 |  | -12.5% (inactive)
19 | O=C(O)c1cccc(-c2ccc(-c3cn(C(=O)N4CCCCC4Cc4ccccc4)nn3)cc2)c1 (stereo not given) | 35.5 µM (active) | 
20 | O=C(Nc1ccc(Oc2ccc(Cl)cc2)c(Cl)c1)c1cc(I)cc(I)c1O | 10 µM (active) | 

Row | Structure (SMILES) | Potency | activity change, negative = cell loss
21 | CCN(Cc1cccc(S(=O)(=O)O)c1)c1ccc(C(=C2C=CC(=[N+](CC)Cc3cccc(S(=O)(=O)O)c3)C=C2)c2ccc(O)cc2S(=O)(=O)O)cc1 |  | -14.3% (inactive)
22 | CC[C@H](C)[C@H]1O[C@]2(CC[C@@H]1C)C[C@@H]1C[C@@H](C/C=C(\C)[C@@H](O[C@H]3C[C@H](OC)[C@@H](O[C@H]4C[C@H](OC)[C@@H](O)[C@H](C)O4)[C@H](C)O3)[C@@H](C)/C=C/C=C3\CO[C@@H]4[C@H](O)C(C)=C[C@@H](C(=O)O1)[C@]34O)O2 | 8.91 µM (active) | 
23 | COc1cc(-c2ccc(N=Nc3ccc4c(S(=O)(=O)O)cc(S(=O)(=O)O)c(N)c4c3O)c(OC)c2)ccc1N=Nc1ccc2c(S(=O)(=O)O)cc(S(=O)(=O)O)c(N)c2c1O |  | -13.8% (inactive)
24 | COc1cc(Nc2nc3ccccc3nc2NS(=O)(=O)c2ccc(NC(=O)c3ccc(C)c(OC)c3)cc2)cc(OC)c1 | 4.47 µM (active) | 
25 | C/C=C/C=C/C=C/C(=O)O[C@@H]1[C@@H](OC)C2=C(C(=O)N(C(CCC(=O)O)C(=O)O)C2)[C@@]2(C)CCCC(C)(C)[C@H]12 (stereo not given in full) |  | -13.5% [at 16.3 µM] (inactive)
26 | CC1(COc2ccc(CC3SC(=O)NC3=O)cc2)CCCCC1 (stereo not given) | 31.6 µM (active) | 
27 | O=C(OCc1cc(=O)n2nc(C3CC3)sc2n1)c1ccc(NC(=O)c2ccccc2Cl)cc1 |  | -18.5% (inactive)
28 | COc1ccc(Br)cc1S(=O)(=O)NC(=O)/C=C/c1ccccc1Cc1ccc2ccccc2c1 | 31.6 µM (active) | 
29 | COc1cccc(-n2nc(C(=O)O)cc2-c2ccc(C3CCCCC3)c(Cl)c2)c1 | 35.5 µM (active) | 
30 | O=C(Nc1c(C(=O)O)oc2ccccc12)c1ccc(C(F)(F)F)cc1 |  | -19.9% (inactive)
31 | O=C(O)COc1ccccc1C1Nc2ccccc2-c2nnc(SCc3ccc(Cl)cc3)nc2O1 (stereo not given) |  | -15% (inactive)
32 | COc1ccc(/C=C(\C#N)c2nc(-c3cc4c(ccc5ccccc54)oc3=O)cs2)cc1O | 1 µM (active) | 
33 | O=c1c(O)c(-c2ccc(O)c(O)c2)oc2cc(O)ccc12 |  | -17.3% (inactive)
34 | O=C(O)c1ccc(C2Nc3ccccc3-c3nnc(SCc4ccc(Cl)cc4)nc3O2)cc1 (stereo not given) |  | -17% (inactive)
35 | Cc1cc(N2CCOCC2)cc2[nH]c(-c3c(NC[C@@H](O)c4cccc(Cl)c4)cc[nH]c3=O)nc12 | 12.6 µM (active) | 
36 | CC(=O)N1c2ccc(-c3ccc(C(=O)O)cc3)cc2C(Nc2ccc(Cl)cc2)CC1C (stereo not given) | 1 µM (active) | 
37 | O=S(=O)(Nc1ccc(Cl)cc1)c1ccc(NS(=O)(=O)c2ccc3c(c2)OCCO3)cc1 | 31.6 µM (active) | 
38 | COc1ccc(Cl)c(Nc2nc3ccccc3nc2NS(=O)(=O)c2cccc(NC(=O)C(C)(C)N)c2)c1 | 22.4 µM (active) | 
39 | CNC(=O)c1cc(Oc2ccc(NC(=O)Nc3ccc(Cl)c(C(F)(F)F)c3)cc2)ccn1 | 4.47 µM (active) | 
40 | N#Cc1c(O)c2c(-c3ccc(-c4ccccc4O)cc3)csc2[nH]c1=O |  | -14.6% (inactive)
